Experiment [1] can be described thus: optical density shifts of acrAB sulA E. coli – strain DRC41, OD650, 48 h, E. coli filamentation inducer project, primary screen (AID 1152).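 Further: E. coli MC1000 strain DRC41 lacking acrAB efflux pump and sulA.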 To be noted: higher = more signal, called active from +8 up or from −8 down.
Experiment [2] can be described thus: probe aLefty1 binding on compound microarray – biochemical, small-molecule microarray, 635/667 nm fluorescence, primary screen (AID 1153).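 Further: score merges spot fluorescence with signal-to-noise ratio from the scanned slide images.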 Particulars: higher = more signal.
Experiment [3] in a line: plasmodial surface anion channel blockers, osmotic lysis – cell-based, P. falciparum Indochina, OD700, 1 h, primary screen (AID 1154). Particulars: P. falciparum Indochina infected RBC osmotic lysis, higher = more signal, called active from +8 up or from −8 down.
Experiment [4] can be described thus: plasmodial surface anion channel blockers, osmotic lysis – cell-based, P. falciparum Indochina, OD700, 2 h, primary screen (AID 1155).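 Further: lysis reports solute entry through the parasite surface anion channel PSAC.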 To be noted: P. falciparum Indochina infected erythrocytes, higher = more signal, called active from +8 up or from −8 down.
A short description of experiment [5]: changes in parasitized red cell lysis, either direction – P. falciparum Indochina, OD700, 3 h, PSAC antagonist project, primary screen (AID 1156). To be noted: P. falciparum-infected erythrocytes, osmotic lysis, higher = more signal, called active from +8 up or from −8 down.
Experiment [6] in a line: plasmodial surface anion channel blockers, osmotic lysis – cell-based, P. falciparum Indochina, OD700, 18 h, primary screen (AID 1157). Particulars: P. falciparum Indochina infected erythrocytes, osmotic lysis OD700, 18 h; higher = more signal, called active from +8 up or from −8 down.
Experiment [7] in a line: S6 kinase pathway phospho-S6 level changes – cell-based, A549, cytoblot, luminescence, serum-stimulated, primary screen (AID 1158).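 Further: serum-stimulated A549 lung adenocarcinoma cells; signal is phosphorylated S6 detected by cytoblot immunostaining with HRP secondary.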 To be noted: 5 h, higher = more signal.
Experiment [8] addresses NADPH oxidase 2 (Homo sapiens) (UniProt P04839). Put plainly: compounds shifting NOX2 Amplex Red fluorescence – cell-based, HEK293-NOX2, PMA-stimulated, NOX inhibitor project, primary screen (AID 1159). Further: test concentration not given here. To be noted: 45 min, higher = more signal, called active from +8 up or from −8 down.
Experiment [9] addresses NADPH oxidase 4 (Homo sapiens) (UniProt Q9NPH5). In words: compounds shifting NOX4 Amplex Red fluorescence – cell-based, HEK293-NOX4, tetracycline-induced, NOX inhibitor project, primary screen (AID 1160). To be noted: HEK293-NOX4, Amplex Red H2O2 fluorescence, 45 min; higher = more signal, called active from +8 up or from −8 down.
Experiment [10] has as its target NADPH oxidase 5 (Homo sapiens) (UniProt Q96PH1). In words: compounds shifting NOX5 Amplex Red fluorescence – cell-based, HEK293-NOX5, NOX inhibitor project, primary screen (AID 1161). Particulars: HEK293-NOX5, ionomycin, 45 min, higher = more signal.
Experiment [11] is described as follows: compound effects on lung adenocarcinoma cell viability – A549, calcein-AM fluorescence, 48 h, basal, profiling panel (AID 1162). Further: test concentration not given here. Particulars: higher = more signal.
The nature of experiment [12]: compound effects on differentiated 3T3-L1 adipocyte viability – cell-based, 3T3-L1 adipocytes, calcein-AM fluorescence, 48 h, basal, profiling panel (AID 1163). Further: test concentration not given here. Particulars: 3T3-L1 adipocytes viability, higher = more signal.
Experiment [13] is described as follows: compound effects on hepatocellular carcinoma cell viability – HepG2, calcein-AM fluorescence, 48 h, basal, profiling panel (AID 1164). Further: test concentration not given here. To be noted: higher = more signal.
Experiment [14] is described as follows: compound effects on multiple myeloma cell viability – MM1S, calcein-AM fluorescence, 48 h, basal, profiling panel (AID 1165).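 Further: viability of MM1S multiple myeloma cells under basal unstimulated conditions; test concentration not given here.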 To be noted: higher = more signal.
A short description of experiment [15]: calcein-AM signal in unstimulated myeloma cells – cell-based, calcein-AM fluorescence, 48 h, PK04 Diversity Set, profiling panel (AID 1166).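 Further: cells grown under basal conditions without added stimulus; test concentration not given here.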 Particulars: RPMI8226 myeloma viability, higher = more signal.
The nature of experiment [16]: JC-1 mitochondrial signal, unstimulated HepG2 cells – cell-based, JC-1 fluorescence, 24 h, 100 nL compound, profiling panel (AID 1167). Further: test concentration not given here. To be noted: HepG2 mitochondrial potential, higher = more signal.
A short description of experiment [17]: JC-1 mitochondrial signal, unstimulated adipocytes – cell-based, JC-1 fluorescence, 3T3-L1 adipocytes, 24 h, 100 nL compound, profiling panel (AID 1168). Further: test concentration not given here. Particulars: JC-1 mitochondrial fluorescence, higher = more signal, called active from +8 up or from −8 down.
A short description of experiment [18]: JC-1 mitochondrial signal, unstimulated myeloma cells – cell-based, JC-1 fluorescence, RPMI8226, 24 h, 100 nL compound, profiling panel (AID 1169). Further: test concentration not given here. To be noted: JC-1 mitochondrial potential fluorescence, higher = more signal.
Experiment [19] in a line: JC-1 mitochondrial signal, unstimulated MM1S myeloma – cell-based, JC-1 fluorescence, 24 h, 100 nL compound, profiling panel (AID 1170). Further: test concentration not given here. Particulars: MM1S mitochondrial potential, higher = more signal.
A short description of experiment [20]: resazurin metabolic signal in A549 cells – cell-based, resazurin fluorescence, 24 h, PK04 Diversity Set, profiling panel (AID 1171). Further: test concentration not given here. To be noted: A549 viability, higher = more signal, called active from +8 up or from −8 down.

The source made the active and inactive calls.

NADPH oxidase 5 (Homo sapiens), sequence (Q96PH1 whole entry, looked up): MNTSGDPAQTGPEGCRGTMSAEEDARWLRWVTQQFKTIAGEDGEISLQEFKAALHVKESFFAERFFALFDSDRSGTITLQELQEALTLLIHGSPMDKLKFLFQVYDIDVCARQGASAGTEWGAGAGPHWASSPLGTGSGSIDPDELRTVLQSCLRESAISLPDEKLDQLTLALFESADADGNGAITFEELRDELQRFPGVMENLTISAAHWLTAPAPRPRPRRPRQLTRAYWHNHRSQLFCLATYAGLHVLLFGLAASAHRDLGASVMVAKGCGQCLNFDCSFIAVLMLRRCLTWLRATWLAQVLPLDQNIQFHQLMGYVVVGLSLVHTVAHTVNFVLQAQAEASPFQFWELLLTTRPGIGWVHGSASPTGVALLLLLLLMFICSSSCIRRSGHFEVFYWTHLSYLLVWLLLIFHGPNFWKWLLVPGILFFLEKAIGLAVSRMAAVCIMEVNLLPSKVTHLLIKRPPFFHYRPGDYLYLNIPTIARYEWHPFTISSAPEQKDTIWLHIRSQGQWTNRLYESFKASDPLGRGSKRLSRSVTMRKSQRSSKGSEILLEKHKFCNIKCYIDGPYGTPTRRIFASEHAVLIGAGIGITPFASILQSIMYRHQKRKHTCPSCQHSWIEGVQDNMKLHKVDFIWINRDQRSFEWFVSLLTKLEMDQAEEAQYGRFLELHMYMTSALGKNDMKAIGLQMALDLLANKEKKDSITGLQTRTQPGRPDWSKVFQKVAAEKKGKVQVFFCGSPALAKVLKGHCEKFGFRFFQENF
NADPH oxidase 2 (Homo sapiens), sequence (P04839 whole entry, looked up): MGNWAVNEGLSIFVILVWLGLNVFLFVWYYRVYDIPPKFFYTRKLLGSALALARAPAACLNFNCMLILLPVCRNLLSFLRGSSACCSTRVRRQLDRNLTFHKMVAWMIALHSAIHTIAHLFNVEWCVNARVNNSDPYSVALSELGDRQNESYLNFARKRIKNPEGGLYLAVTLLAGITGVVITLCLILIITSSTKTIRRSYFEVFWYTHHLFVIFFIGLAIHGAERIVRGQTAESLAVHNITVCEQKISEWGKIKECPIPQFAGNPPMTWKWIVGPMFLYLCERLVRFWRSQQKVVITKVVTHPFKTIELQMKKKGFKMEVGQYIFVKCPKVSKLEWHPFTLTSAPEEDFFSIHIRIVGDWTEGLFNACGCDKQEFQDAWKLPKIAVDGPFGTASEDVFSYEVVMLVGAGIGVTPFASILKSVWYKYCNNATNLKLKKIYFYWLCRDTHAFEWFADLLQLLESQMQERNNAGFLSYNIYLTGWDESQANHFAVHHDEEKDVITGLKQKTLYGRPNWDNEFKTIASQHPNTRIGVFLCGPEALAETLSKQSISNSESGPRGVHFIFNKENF
NADPH oxidase 4 (Homo sapiens), sequence (Q9NPH5 whole entry, looked up): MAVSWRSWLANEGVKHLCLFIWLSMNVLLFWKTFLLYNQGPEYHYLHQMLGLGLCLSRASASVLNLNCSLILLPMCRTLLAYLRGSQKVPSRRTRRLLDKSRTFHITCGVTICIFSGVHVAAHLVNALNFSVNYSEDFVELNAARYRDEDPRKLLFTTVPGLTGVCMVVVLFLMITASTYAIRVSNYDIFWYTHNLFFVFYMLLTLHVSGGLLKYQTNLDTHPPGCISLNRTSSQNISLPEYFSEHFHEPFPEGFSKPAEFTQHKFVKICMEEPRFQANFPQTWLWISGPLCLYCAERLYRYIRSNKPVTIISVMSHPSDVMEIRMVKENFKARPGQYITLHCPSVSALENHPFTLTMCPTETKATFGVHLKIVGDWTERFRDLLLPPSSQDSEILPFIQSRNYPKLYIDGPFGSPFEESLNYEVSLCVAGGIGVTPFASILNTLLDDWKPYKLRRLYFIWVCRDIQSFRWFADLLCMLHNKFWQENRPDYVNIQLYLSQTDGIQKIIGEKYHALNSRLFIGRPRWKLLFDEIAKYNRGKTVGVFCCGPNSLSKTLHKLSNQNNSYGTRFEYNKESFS

For `Cc1ccc(S[C@]2(C(=O)NC(C)C)CC(=O)N(C3CCCCC3)[C@@H]2c2ccc(CO)cc2I)cc1`, the z-score in experiment [1] is 0.497 (inactive); in experiment [3] it was 6.28 (inactive); in experiment [4] it was 1.47 (inactive); in experiment [5], 1.18 (inactive); in experiment [6], 0.916 (inactive); in experiment [7], -0.052. For the same molecule, the z-score was 0.877 (inactive) in experiment [8]; 0.292 (inactive) in experiment [9]; 1.89 in experiment [10]; -0.0909 in [11]; 0.0617 in experiment [12]; -0.938 in experiment [13]. Further, the z-score in [14] was -2.07; in experiment [15] it was -2.68; in experiment [16], 1.06; in [17], -0.0605 (inactive); in experiment [18], -0.351; in [19], -1.12. Also, the z-score in [20] was 0.81 (inactive). In [2], this molecule displayed a composite z-score of -0.0564.

As to `O=C(O)[C@H](Cc1ccccc1)n1cc(C2(O)CCCCC2)nn1`, the z-score in [1] is -0.976 (inactive); in [3] it was 0.0438 (inactive); in experiment [4], -0.879 (inactive); in experiment [5], -0.472 (inactive); in experiment [6], -0.281 (inactive); in experiment [7], 0.347. For the same molecule, the z-score in experiment [8] is 1.01 (inactive); in experiment [9] it was 0.715 (inactive); in experiment [10], 0.31; in experiment [11], -0.53; in experiment [12] it was -1.54; in experiment [13], 0.105. Moreover, the z-score is -0.364 in [14]; -0.361 in experiment [15]; -1.14 in experiment [16]; -0.569 (inactive) in [17]; 0.791 in [18]; -0.417 in experiment [19]. Moreover, in [20], the z-score is 0.0465 (inactive). Also, the composite z-score in [2] stood at 0.592.

`COc1ccc([Si](C)(C)[C@@H]2[C@@H](CC(=O)N(CCO)Cc3ccccc3)O[C@]3(C(=O)N(Cc4ccc(I)cc4)c4ccccc43)[C@H]2C)cc1`: the z-score in [1] was 0.452 (inactive); in experiment [3], 5.81 (inactive); in experiment [4], 1.02 (inactive); in experiment [5], 0.408 (inactive); in [6], 0.794 (inactive); in [7], 0.421. Also, the z-score in experiment [8] was 0.454 (inactive); in [9] it was 1.6 (inactive); in [10], 1.55; in experiment [11], -1.14; in experiment [12], 0.909; in experiment [13], -1.59. Further, the z-score was -2.54 in experiment [14]; -4.17 in experiment [15]; 1.17 in [16]; 0.448 (inactive) in experiment [17]; -1.2 in experiment [18]; -0.732 in [19]. For the same molecule, the z-score in experiment [20] is -2.88 (inactive). In addition, the composite z-score in experiment [2] is 1.03.

For the molecule `O=C1C[C@]2(c3ccc([N+](=O)[O-])cc3)C(=O)N(C3CC3)c3cc(CO)ccc3[C@H]2N1C1CCCCC1`, the z-score was -0.348 (inactive) in experiment [1]; -0.58 (inactive) in experiment [3]; 0.0608 (inactive) in experiment [4]; -1.35 (inactive) in experiment [5]; -0.0894 (inactive) in [6]; -0.278 in [7]. For the same molecule, the z-score in [8] is 0.0692 (inactive); in experiment [9], 0.987 (inactive); in experiment [10], 0.0695; in [11] it was -0.164; in [12], -0.898; in experiment [13] it was 0.214. Also, the z-score in experiment [14] was -0.464; in experiment [15], 0.474; in [16] it was -1.07; in experiment [17] it was -0.185 (inactive); in experiment [18] it was -0.691; in experiment [19] it was -0.993. Besides, in experiment [20], the z-score was -0.332 (inactive). In [2], this molecule came in with a composite z-score of 0.91.

As to `O=C(NC1CC1)[C@@H]1c2ccccc2C(=O)N(Cc2ccc(OC(F)(F)F)cc2)[C@H]1c1ccc(CO)cc1`, the z-score in experiment [1] was 0.93 (inactive); in experiment [3], 1.49 (inactive); in experiment [4] it was -0.538 (inactive); in [5], 2.44 (inactive); in [6], -1.2 (inactive); in [7], 0.358. Besides, the z-score in experiment [8] is 0.0746 (inactive); in [9], -0.866 (inactive); in experiment [10], -0.523; in experiment [11], 1.1; in experiment [12], 0.707; in experiment [13], -0.591. Further, the z-score in [14] is 0.0839; in experiment [15], -0.0348; in [16] it was 2.35; in experiment [17], 0.379 (inactive); in experiment [18], -0.261; in experiment [19] it was 0.825. The z-score in [20] is 1.03 (inactive). This molecule registered a composite z-score in experiment [2] of 0.118.

The values are drawn from PubChem BioAssay.
